Screening data from PubChem.
M18AAP inhibitor: PfM18AAP inhibitors, malaria aminopeptidase, primary screen, biochemical, QFRET, recombinant enzyme. M18 aspartyl aminopeptidase (Plasmodium falciparum 3D7). H-Glu-NHMec fluorogenic cleavage. inhibition, % at 7.35 µM. 290,000 compounds, 1.2% hits. AID 1822, 2009;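 active = inhibition above the campaign mean inhibition over all tested compounds plus 3 SD, cut at about 28% in these data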;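 note: 0% = plate median of test compound wells and 100% = 2 mM ZnCl2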
HIF activator: HIF pathway transcriptional activators, primary screen, cell-based, U2OS HRE-luciferase, luminescence; U2OS HRE-luciferase reporter; normalized: DMSO 0%, desferrioxamine 100%; activation, % at 7.5 µM (by protocol); 300,000 compounds, 0.32% hits; AID 1910, 2009;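 active = mean activation of at least 10% of the iron chelator positive control signal, with at least half of replicates also reaching 10%; inconclusive = mean and replicate majority disagree about reaching 10%; inactive = mean and most replicates under 10%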
ALR H2O2 inh: inhibitors of human ALR sulfhydryl oxidase, primary screen, biochemical, H2O2 detection, HRP-luminol luminescence, single point; FAD-linked sulfhydryl oxidase ALR (Homo sapiens), P55789; purified ALR, DTT oxidation; inhibition, % (test concentration not listed); 290,000 compounds, 3.8% hits;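 active = mean replicate inhibition above about 79%, with every replicate also reaching it, limit read from the data; inconclusive = only one of the two criteria met; inactive = mean below limit and not every replicate reaching it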
Target sequence (P55789 whole entry, looked up): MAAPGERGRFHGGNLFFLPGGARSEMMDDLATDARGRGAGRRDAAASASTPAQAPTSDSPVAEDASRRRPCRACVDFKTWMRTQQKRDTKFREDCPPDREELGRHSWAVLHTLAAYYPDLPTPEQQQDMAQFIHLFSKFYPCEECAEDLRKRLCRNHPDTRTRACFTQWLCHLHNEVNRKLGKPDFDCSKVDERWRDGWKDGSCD
Mot1-301 SUMO: yeast Mot1-301 growth rescue at high temperature, primary screen, SUMOylation pathway inhibitor project, S. cerevisiae, ATP luminescence, 38.5C; S. cerevisiae Mot1-301 growth rescue; percent above DMSO median, 100 means doubled; growth rescue, % at 18.8 µM; 320,000 compounds, 1% hits; AID 2716, 2010;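 active = every valid replicate shows activation above 250% relative to neutral control wells; inactive = the rest, any valid replicate at or below 250%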;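 note: OY570 slx delta 5 strain wells were the positive control but not used for scaling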
Numbers without * were called inactive; u = inconclusive; x = no result shown. In the library only some 5.3% were active in any assay of this set; here they are far more common.

SMILES	M18AAP inhibitor	HIF activator	ALR H2O2 inh	Mot1-301 SUMO
Cc1cc(C)cc(N(CC(=O)NC2CCC(C)CC2)S(=O)(=O)c2c(C)[nH]c(=O)[nH]c2=O)c1 (centres undefined)	-12.5	0.0	0.4	-15.6
COCC(=O)Nc1ccc(N2CCN(c3ccccc3)CC2)c(F)c1	1.8	2.2	-6.1	-6.3
Cc1cc(NC(=O)c2cccs2)n(-c2ccccc2)n1	-4.5	-0.5	86.2*	x
O=C(NCC(=O)N1CCN(c2ccccc2)CC1)c1cccs1	-5.7	0.2	96.1*	0.9
O=C(O)C1C2C=CC(C2)C1C(=O)NCc1ccc(Cl)c(Cl)c1 (centres undefined)	-4.7	0.2	-6.1	-10.8
Fc1ccc(-n2[nH]nnc2=S)cc1N1CCCC1	-12.5	1.0	82.2*	17.9
Cc1c(Cl)cccc1NC(=O)CSc1nc(=O)n(CCCN2CCOCC2)c2c1CCC2	x	-0.1	94.4*	5.6
C/C(=N\Nc1nc(C)cc(-c2ccccc2)n1)c1cccc(N)c1	0.5	0.7	99.0*	7.7
O=C(O)Cc1ccc(O)c(O)c1	x	-0.4	98.4*	231.5
OC1CCN(C(=S)Nc2ccc(Nc3ccccc3)cc2)CC1	7.4	1.0	99.1*	5.1
CC(NC(=O)c1cccc(N(C)C)c1)c1ccc(-n2ccnc2)cc1 (centres undefined)	-0.2	-0.3	97.7*	17.8
CCOc1ccccc1OCC(=O)Nc1ccc(S(=O)(=O)Nc2nc(C)cc(C)n2)cc1	-0.6	-0.4	94.7*	-18.3
Cn1c(CS/C(N)=N/N=C/c2ccccc2)c(Br)c(=O)n1-c1ccccc1	15.2	-0.4	98.4*	-9.1
COC(=O)c1sc2nc(-c3ccco3)ccc2c1N	24.6	1.9	98.0*	-11.2
O=C(O[C@@H]1Cc2c(O)cc(O)cc2O[C@@H]1c1cc(O)c(O)c(O)c1)c1cc(O)c(O)c(O)c1	64.1*	-0.7	x	x
CCCCN1C(=O)C(=O)N(CC(=O)N2N=C3/C(=C/c4ccco4)CCCC3C2c2ccco2)C1=O (centres undefined)	3.5	1.5	-1.1	6.3
Cc1ccc2c(CC(=O)Nc3sccc3C(N)=O)coc2c1	1.5	3.8	85.5*	-8.9
Cc1ccccc1-c1nc(CS(=O)(=O)CC(=O)NCc2ccccc2)c(C)o1	-3.0	-0.2	-5.8	-13.8
N#CCC(=O)Nc1ccc(C(=O)OCC(=O)Nc2ccc3ccccc3c2)cc1	x	x	91.8*	15.1
CC(=O)c1c(C)[nH]c(C(=O)OCC(=O)N2CC(C)OC(C)C2)c1C (centres undefined)	x	0.1	13.2	4.4
CCOc1nc(-c2ccccc2)ncc1Oc1ccccc1	x	0.3	-4.1	-12.3
CCc1ccc(-c2nc(CN3CCC(C(=O)NCc4ccc(F)cc4)CC3)c(C)o2)cc1	-17.8	-0.2	-6.2	-6.6
CCOC(=O)c1c(NC(=O)COC(=O)CCS(=O)(=O)c2ccc(C)cc2)sc(C)c1C	7.0	0.1	94.3*	-7.1
Cc1sc(NC(=O)CSc2nnc(C)c(=O)[nH]2)c(C#N)c1C	26.1	-0.1	98.4*	-0.2
CC(=O)Nc1ccc(SCC(=O)NC(=O)c2ccccc2Br)cc1	x	x	98.4*	-4.8
SMILES	M18AAP inhibitor	HIF activator	ALR H2O2 inh	Mot1-301 SUMO
CCC(O)(CC)C(=O)N/N=C/c1cc(Br)cc(Br)c1O	8.5	1.6	x	493.9*
Cc1cccc(C)c1NC(=O)CCCSc1nnc(-c2ccc(F)cc2)n1-c1ccccc1	-11.4	-0.5	95.8*	7.4
CN1CCN(C(=O)C2=C[C@@H](c3coc4ccccc4c3=O)C[C@@H](OCCCCO)O2)CC1	2.2	-2.2	-1.5	-1.7
CCCNC(=O)c1cc(S(=O)(=O)N2CCCCC2)c[nH]1	-7.6	0.0	-2.8	-1.7
CC(=O)Nc1c(O)nc(SCC(=O)Nc2sc3c(c2C#N)CCCCCC3)[nH]c1=O	12.0	0.0	98.0*	-8.6
Cc1ccc(C(=O)Nc2nnc(-c3ccncc3)o2)cc1	-2.8	0.4	-10.6	7.4
CCCC1=C(C(=O)OCC)C(c2ccco2)C(C#N)=C(N)O1 (centres undefined)	10.7	0.1	3.3	x
Cc1ccc(S(=O)(=O)N2CCN(CC(=O)N/N=C/c3ccc(C)o3)CC2)cc1	0.5	-0.4	0.6	-1.5
CCCCOc1ccc(C(=O)NCC(=O)N2CC=C(c3ccccc3)CC2)cc1	x	0.0	-6.9	-16.0
CC(=O)Nc1cccc(NS(=O)(=O)c2ccccc2[N+](=O)[O-])c1	-2.4	0.2	-11.2	-0.4
CC(=O)NC(c1cc(Cl)c2ccccc2c1O)C(C)C (centres undefined)	x	x	93.6*	2.3
Cc1ccc(CN(c2ccc(C(=O)NCc3ccccn3)cc2)S(C)(=O)=O)cc1	-6.7	-0.5	1.3	7.3
Nc1nc(CSc2nc3ccccc3s2)nc(N2CCOCC2)n1	-2.2	-0.2	99.3*	27.4
S=c1[nH]nc(CNc2ccc(Cl)cc2)n1Cc1ccccc1	9.0	1.4	98.6*	16.4
CC(NC(=O)CN1CCN(C(=O)c2cccs2)CC1)c1ccc(F)cc1F (centres undefined)	x	x	-4.2	1.9
COC(=O)CNC(c1ccccc1)c1cc(Br)ccc1N (centres undefined)	-15.3	-0.2	99.2*	-6.8
CCN(CC)c1ccc(/C=N/NC(=O)OC)c(O)c1	18.6	x	98.5*	13.2
COc1ccc2c(c1OC)C(=O)N1N=C(c3ccc(O)cc3)CC21 (centres undefined)	-3.8	-0.3	99.3*	-14.4
O=C(/C=C/c1ccc(OC2CSC2)cc1)c1ccccc1	-0.1	1.5	82.9*	46.5
COc1ccc(N2CCN(c3ncccn3)CC2)cc1	7.8	1.4	99.5*	-3.4
COc1cccc(N/C(SCc2cccc([N+](=O)[O-])c2)=C(/C#N)C(N)=O)c1	10.5	1.3	98.9*	6.7
C/C(=N/NC(=O)CSc1nc2ccccc2s1)c1ccncc1	-0.4	0.9	5.8	-2.3
COc1ccc(NC(=O)C23CC4CC(CC(Cl)(C4)C2)C3)cc1S(=O)(=O)N1CCOCC1	x	x	0.0	7.6
C=CCn1c(N)c(-c2nc3ccccc3n2C)sc1=S	-10.7	-0.4	89.7*	10.4
C=CC(C)n1c(Br)nc2c1c(=O)[nH]c(=O)n2C (centres undefined)	2.2	-0.3	4.2	27.2
SMILES	M18AAP inhibitor	HIF activator	ALR H2O2 inh	Mot1-301 SUMO
CCOC(=O)c1sc(NC(=O)CSc2ncccn2)nc1C	-5.6	0.3	-2.8	-0.5
COc1ccccc1N(CC(=O)NCCSCc1ccccc1Cl)S(C)(=O)=O	-6.6	-0.8	-39.8	0.7
O=C(COC(=O)C1CC2C=CC1C2)Nc1c(Br)cc([N+](=O)[O-])cc1Br (centres undefined)	x	x	-20.5	-7.6
Cc1ccc(NC(=O)CSc2n[nH]c(-c3ccco3)n2)c(C)c1	-2.3	-0.5	50.7	22.4
CCN(CC)c1ccc(/C=N/NC(=O)C2CC2)cc1	14.8	1.4	99.9*	-11.1
CCCCCCc1c(C)nc(-n2[nH]c(C)c(CCO)c2=O)[nH]c1=O	1.5	-1.1	85.6*	281.9
O=C(Nc1ccc(-c2csc(-c3ccccc3)n2)cc1)c1ccccc1Cl	-1.1	0.8	-1.6	-6.4
COc1ccc(Cc2nnc(N/N=C/c3ccc(N(C)C)cc3)[nH]c2=O)cc1OC	6.6	-0.6	98.8*	-11.1
COc1ccc(N2CCN(Cc3nc4ccccc4n3C)CC2)cc1	2.8	0.4	88.6*	17.5
Cc1cc(C)c(NC(=O)C2=COCCO2)c(C)c1	x	0.9	-4.5	6.4
